Several values for one entry are separate records, joined by “and”; a condition that tells them apart may be missing. Equal entries are not always repeated. Results filed as inconclusive are left out. Some compounds were tested as several samples or in several runs, with calls that do not always agree. Activity calls are given as the source filed them. How the source made its calls, unless noted: active means hit-call score of the fitted dose curve at least 0.9, where 1 is the maximum; inactive means score below 0.9.

From PubChem BioAssay (EPA / NIEHS) come the findings set out here.

The target of test [1] is Oxysterols receptor LXR-alpha (Homo sapiens) (UniProt Q13133). Put plainly: ATG_LXRa_TRANS: Attagene TRANS-FACTORIAL HepG2 Assay for human Liver X Receptor alpha (LXRa) (AID 2282980; active means hit-call score of the fitted dose curve at least 0.9, where 1 is the maximum). The following applies: HepG2 Attagene TRANS reporter, LXRa transactivation. An outline of the steps: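 In this multiplexed TRANS system, compounds act on HepG2 cells carrying GAL4-UAS reporter units and a receptor-GAL4 fusion for 24 h. Induced reporter RNA is amplified, fluorescently labelled and sized by capillary electrophoresis, with DMSO as baseline.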
Chain of Oxysterols receptor LXR-alpha (Homo sapiens) (Q13133 whole entry, looked up, the tested form may be a part): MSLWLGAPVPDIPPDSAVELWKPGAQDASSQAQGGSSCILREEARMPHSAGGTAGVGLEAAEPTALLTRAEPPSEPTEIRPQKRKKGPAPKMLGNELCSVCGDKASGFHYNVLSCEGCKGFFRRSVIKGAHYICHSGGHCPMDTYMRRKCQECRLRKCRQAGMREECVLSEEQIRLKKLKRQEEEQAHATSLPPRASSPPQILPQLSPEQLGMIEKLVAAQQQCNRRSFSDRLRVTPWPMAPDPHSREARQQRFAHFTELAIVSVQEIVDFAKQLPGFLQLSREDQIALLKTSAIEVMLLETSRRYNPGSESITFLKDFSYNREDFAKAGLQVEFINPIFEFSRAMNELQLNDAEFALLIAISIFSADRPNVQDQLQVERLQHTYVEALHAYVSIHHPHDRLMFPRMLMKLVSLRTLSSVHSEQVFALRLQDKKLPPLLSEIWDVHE

Test [2] in a line: ATG_M_06_TRANS: Attagene TRANS-FACTORIAL HepG2 Assay for M06 Transcription Factor (Internal Marker) (AID 2282983; active means hit-call score of the fitted dose curve at least 0.9, where 1 is the maximum;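 further: reporter transcript level by RT-PCR then capillary electrophoresis fluorescence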). The following applies: HepG2 Attagene TRANS M06 internal marker reporter. In outline:
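Internal-marker background readout from a multiplexed TRANS reporter system in HepG2; 24 h dosing; mRNA induction quantified by RT-PCR plus capillary electrophoresis fluorescence; DMSO as negative control and baseline.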

Test [3] in a line: ATG_M_32_TRANS: Attagene TRANS-FACTORIAL HepG2 Assay for M32 Transcription Factor (Internal Marker) (AID 2282984; active means hit-call score of the fitted dose curve at least 0.9, where 1 is the maximum;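 further: transcript level of a background control reporter unit measured by RT-PCR and capillary electrophoresis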). As to conditions: HepG2 Attagene TRANS M32 internal marker reporter. In outline: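 Capillary electrophoresis of 6-FAM-labelled reporter fragments gives the signal; data fitted for gain over DMSO negative control. Source: HepG2 cells bearing transient multiple reporter transcription units, 24 h exposure.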

Test [4] addresses Nuclear receptor subfamily 4 group A member 2 (Homo sapiens) (UniProt P43354). Nature of the test: ATG_NURR1_TRANS: Attagene TRANS-FACTORIAL HepG2 Assay for human Nuclear Receptor Related Protein 1 (NURR1) (AID 2282985; active means hit-call score of the fitted dose curve at least 0.9, where 1 is the maximum). The following applies: HepG2 Attagene TRANS reporter, mRNA readout. In outline: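 HepG2 / transient MRTU transfection / 24 h compound exposure / RT-PCR + CE fluorescence of reporter mRNA / gain-of-signal vs DMSO.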

The target in test [5] is Transcriptional activator Myb (Homo sapiens) (UniProt P10242). Put plainly: ATG_Myb_CIS: Attagene CIS-FACTORIAL HepG2 Assay for human Myeloblastosis (Myb) Proto-Oncogene Transcription Factor (AID 2282986). As to conditions: HepG2 Attagene CIS-FACTORIAL Myb reporter transcription; actives raise or lower the signal. An outline of the steps: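 Transiently transfected HepG2 cells, treated 24 h. Reporter mRNA quantified by RT-PCR/capillary electrophoresis; bidirectional fit relative to DMSO.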
Chain of Transcriptional activator Myb (Homo sapiens) (P10242 whole entry, looked up): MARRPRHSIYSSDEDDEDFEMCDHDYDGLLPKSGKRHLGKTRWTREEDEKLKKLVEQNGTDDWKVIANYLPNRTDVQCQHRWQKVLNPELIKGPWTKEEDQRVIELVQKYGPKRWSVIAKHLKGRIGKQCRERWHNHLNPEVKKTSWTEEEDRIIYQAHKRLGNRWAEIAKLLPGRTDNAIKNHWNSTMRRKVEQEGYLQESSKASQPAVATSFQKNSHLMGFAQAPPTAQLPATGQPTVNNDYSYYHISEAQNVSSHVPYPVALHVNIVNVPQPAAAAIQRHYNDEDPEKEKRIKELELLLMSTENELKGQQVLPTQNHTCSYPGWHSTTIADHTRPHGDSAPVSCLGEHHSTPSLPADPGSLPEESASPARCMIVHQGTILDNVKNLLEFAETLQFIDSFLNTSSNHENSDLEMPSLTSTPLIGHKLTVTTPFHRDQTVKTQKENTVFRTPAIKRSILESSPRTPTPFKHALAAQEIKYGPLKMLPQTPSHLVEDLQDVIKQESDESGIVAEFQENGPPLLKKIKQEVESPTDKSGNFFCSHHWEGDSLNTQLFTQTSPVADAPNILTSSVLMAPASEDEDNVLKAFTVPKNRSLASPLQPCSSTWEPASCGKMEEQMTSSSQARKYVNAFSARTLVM

The target of test [6] is Nuclear respiratory factor 1 (Homo sapiens) (UniProt Q16656). Nature of the test: ATG_NRF1_CIS: Attagene CIS-FACTORIAL HepG2 Assay for human Nuclear Respiratory Factor 1 (NRF1) Orphan Gene (AID 2282987). As to conditions: HepG2 NRF1 cis-element reporter, Attagene multiplex; actives raise or lower the signal. In outline:
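Cells (HepG2, transient MRTU transfection) are exposed to compound for 24 h, then RNA isolated and reporter mRNA amplified and fluorescently labelled. Fragments are separated by capillary electrophoresis; signal change is fitted bidirectionally relative to DMSO.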

A short description of test [7]: ATG_NFI_CIS: Attagene CIS-FACTORIAL HepG2 Assay for human Nuclear Factor I (NFI) (AID 2282989). The following applies: HepG2 cis-regulatory reporter, NFI response element transcription; actives raise or lower the signal. An outline of the steps:
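HepG2 cells transiently transfected with cis-element-driven multiplexed reporter transcription units, dosed for 24 h. Reporter mRNA quantified by RT-PCR, fluorescent labelling, HpaI digestion and capillary electrophoresis; bidirectional fit versus DMSO baseline.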

Test [8] has as its target Myc proto-oncogene protein (Homo sapiens) (UniProt P01106). Put plainly: ATG_Myc_CIS: Attagene CIS-FACTORIAL HepG2 Assay for human Myelocytomatosis (Myc) Proto-Oncogene Transcription Factor (AID 2282990). The following applies: HepG2, Attagene cis-reporter transcription factor activity; actives raise or lower the signal. An outline of the steps: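 Transiently transfected HepG2 cells bearing cis-promoter reporter units for endogenous transcription factors; 24 h exposure. Reporter mRNA measured by RT-PCR, 6-FAM primer extension, HpaI cut and capillary electrophoresis; bidirectional fit relative to DMSO.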

Test [9] is described as follows: ATG_NF_kB_CIS: Attagene CIS-FACTORIAL HepG2 Assay for human Nuclear Factor Kappa B (NF-kB) (AID 2282991). The following applies: HepG2 Attagene cis-factorial NF-kB reporter mRNA; actives raise or lower the signal. In outline:
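Measures mRNA induction of an NF-kB-responsive cis-element reporter in HepG2 cells transfected with multiple reporter units, sampled 24 h post-dosing; quantified by fluorescence after RT-PCR and capillary electrophoresis, fitted for activation or inhibition against DMSO.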

A short description of test [10]: ATG_NRF2_ARE_CIS: Attagene CIS-FACTORIAL HepG2 Assay for human Nuclear Factor Erythroid 2 Related Factor 2 (NFR2) response to Antioxidant Response Elements (ARE) (AID 2282992).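 On AC50: reporter mRNA level measured by RT-PCR and capillary electrophoresis fluorescence.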 As to conditions: HepG2 Attagene ARE/NRF2 reporter, transcription factor activity; actives raise or lower the signal. An outline of the steps:
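Transient MRTU transfection of HepG2; 24 h compound exposure; TriZol RNA, RT with oligo(dT), PCR, 6-FAM primer extension, HpaI cut, CE. Bidirectional fit vs DMSO.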

Chain of Nuclear receptor subfamily 4 group A member 2 (Homo sapiens) (P43354 whole entry, looked up): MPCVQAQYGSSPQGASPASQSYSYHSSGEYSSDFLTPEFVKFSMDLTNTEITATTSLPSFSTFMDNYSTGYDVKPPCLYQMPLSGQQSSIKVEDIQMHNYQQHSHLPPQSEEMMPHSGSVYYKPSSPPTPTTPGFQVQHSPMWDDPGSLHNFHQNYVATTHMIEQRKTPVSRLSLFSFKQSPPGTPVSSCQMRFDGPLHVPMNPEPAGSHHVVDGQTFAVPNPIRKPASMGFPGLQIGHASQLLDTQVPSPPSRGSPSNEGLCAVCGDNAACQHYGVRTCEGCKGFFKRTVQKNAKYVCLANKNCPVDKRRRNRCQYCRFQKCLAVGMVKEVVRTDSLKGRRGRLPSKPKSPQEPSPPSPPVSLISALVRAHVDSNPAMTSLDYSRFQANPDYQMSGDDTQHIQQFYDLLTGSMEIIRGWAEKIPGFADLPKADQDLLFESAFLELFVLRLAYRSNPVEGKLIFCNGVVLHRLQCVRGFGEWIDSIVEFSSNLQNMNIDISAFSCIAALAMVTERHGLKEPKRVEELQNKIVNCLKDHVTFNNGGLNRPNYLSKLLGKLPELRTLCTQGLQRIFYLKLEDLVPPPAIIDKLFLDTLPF
Chain of Myc proto-oncogene protein (Homo sapiens) (P01106 whole entry, looked up): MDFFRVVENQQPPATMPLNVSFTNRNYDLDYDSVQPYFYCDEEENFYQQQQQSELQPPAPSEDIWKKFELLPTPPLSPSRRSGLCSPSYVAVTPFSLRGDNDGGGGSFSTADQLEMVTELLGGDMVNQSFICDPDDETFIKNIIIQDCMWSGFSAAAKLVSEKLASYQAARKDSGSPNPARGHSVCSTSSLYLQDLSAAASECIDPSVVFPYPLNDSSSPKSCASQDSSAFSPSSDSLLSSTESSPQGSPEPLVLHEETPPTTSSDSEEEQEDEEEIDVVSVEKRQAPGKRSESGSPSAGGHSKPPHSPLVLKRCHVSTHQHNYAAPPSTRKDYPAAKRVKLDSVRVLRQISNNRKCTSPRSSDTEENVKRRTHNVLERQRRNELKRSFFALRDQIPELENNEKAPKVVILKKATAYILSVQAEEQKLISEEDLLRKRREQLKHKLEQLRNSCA
Chain of Nuclear respiratory factor 1 (Homo sapiens) (Q16656 whole entry, looked up, the tested form may be a part): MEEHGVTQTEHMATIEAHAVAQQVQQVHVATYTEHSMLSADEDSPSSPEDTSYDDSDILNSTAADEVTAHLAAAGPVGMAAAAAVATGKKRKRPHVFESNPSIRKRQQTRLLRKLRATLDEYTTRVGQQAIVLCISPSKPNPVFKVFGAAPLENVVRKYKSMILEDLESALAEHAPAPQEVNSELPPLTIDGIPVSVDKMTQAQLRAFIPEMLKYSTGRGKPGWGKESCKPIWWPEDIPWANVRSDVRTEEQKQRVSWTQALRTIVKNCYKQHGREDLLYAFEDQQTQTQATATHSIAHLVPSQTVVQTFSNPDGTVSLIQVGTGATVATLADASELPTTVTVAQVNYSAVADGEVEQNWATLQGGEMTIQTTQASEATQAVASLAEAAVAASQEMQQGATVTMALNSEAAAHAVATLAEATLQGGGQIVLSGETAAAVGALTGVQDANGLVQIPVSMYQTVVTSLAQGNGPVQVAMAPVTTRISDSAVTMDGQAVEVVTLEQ

Take `O=[Si]=O`: the result in test [1], in [2], in [3], in test [4], in test [5] and in test [6] was inactive. For the same compound, the outcome in test [7], in test [8], in [9] and in [10] was inactive.

As to `NC1CCCCC1`, the result in test [1], in test [2], in [5], in test [6], in test [8] and in [10] was inactive.

As for `c1ccc2occc2c1`, the compound was classed as inactive in [1], in test [2], in [4], in test [5], in test [6] and in test [8]. For the same compound, the compound was classed as inactive in test [9] and in test [10].

Take `CC(C)NCC(O)c1ccc(O)c(O)c1` (centres undefined): the compound was called inactive in test [1], in [2], in test [4], in test [5], in test [6] and in test [7]. Also, the outcome in [8] and in test [10] was inactive.

`CC(=O)S[C@H](C(=O)N[C@H]1Cc2ccccc2[C@H]2CCC[C@@H](C(=O)O)N2C1=O)C(C)C`: the outcome in [1], in [4], in [5], in [6], in test [8] and in test [9] was inactive. In test [10], the compound was called inactive.

As for `CSc1ccc(Oc2ccc(S(N)(=O)=O)cc2CN(C)C)cc1C`, the compound was called inactive in [1], in test [3], in test [4], in test [5], in test [6] and in test [7]. The result in test [8], in test [9] and in [10] was inactive.

Regarding `C=CCc1ccc(OC)c(OC)c1`, the compound was classed as inactive in [1], in [2], in [5], in test [6], in test [7] and in [8]. Besides, the compound was called inactive in [9] and in test [10].

In the case of `O=Cc1ccccc1C=O`, the call in test [1], in test [2], in test [3], in [4], in test [5] and in test [6] was inactive. Moreover, the compound was called inactive in test [7], in test [8] and in test [10].

On to `CCCCCCC(C=O)=Cc1ccccc1`, for which the compound was classed as inactive in test [1], in [2], in test [3], in [4], in test [5] and in [6]. Also, the result in [8] and in test [9] was inactive. In test [10], the AC50 is 27.8 µM (active) and 41 µM (active).

As to `S=c1[nH]c2ccccc2s1`, the compound was classed as inactive in test [1], in test [2], in test [5], in [6], in [7] and in test [8]. In addition, in test [10], the concentration at half-maximal activity (AC50) was 54.9 µM (active).

Turning to `NC=O`, the compound was classed as inactive in test [1], in [2], in [4], in test [5], in test [6] and in [7]. For the same compound, the outcome in [8], in [9] and in test [10] was inactive.

Regarding `O=C(N[C@@H](c1ccccc1)[C@@H]1CCCCN1)c1cccc(C(F)(F)F)c1Cl`, the call in test [1], in [2] and in [5] was inactive. For the same compound, the AC50 was 56.9 µM (active) in test [6], 54 µM (active) in [8], 53.2 µM (active) in test [9] and 9.19 µM (active) in test [10].

Turning to `CCCCc1nc2cccnc2n1Cc1ccc(-c2ccccc2-c2nnn[nH]2)cc1`, the call in [1], in test [3], in [5], in test [6], in test [8] and in test [9] was inactive. For the same compound, the half-maximal activity concentration (AC50) in test [10] is 100 µM (active).

In the case of `O=C(NS(=O)(=O)/C=C/c1cccs1)c1ccc(F)cc1Br`, the outcome in test [1], in test [3], in test [5], in test [6] and in test [8] was inactive. Also, the half-maximal activity concentration (AC50) in [10] was 44.7 µM (active).

Turning to `CC(=O)[C@@]1(O)CC[C@H]2[C@@H]3CCC4=CC(=O)CC[C@]4(C)[C@H]3CC[C@@]21C`, the outcome in test [1], in test [2], in [3], in [4], in [5] and in [6] was inactive. Besides, the outcome in test [7], in test [8], in test [9] and in test [10] was inactive. Also, the half-maximal activity concentration (AC50) in test [9] is 20.4 µM (active) and 51.9 µM (active).

On to `CCN(CC)CCOc1ccc(C(=C(Cl)c2ccccc2)c2ccccc2)cc1`, for which the compound was called inactive in test [1], in test [2], in [3], in [5], in test [6] and in [8]. In addition, in [9], the compound was called inactive. In addition, the concentration at half-maximal activity (AC50) is 14.5 µM (active) in [5] and 14.7 µM (active) in test [6].

For `N[C@@H](Cc1c[nH]c2ccccc12)C(=O)O`, the outcome in [1], in test [3], in test [5], in test [6], in test [7] and in test [8] was inactive. The compound was called inactive in [9] and in [10].

For `CCCCCCCCCC[N+](C)(C)[O-]`, the outcome in [1], in test [3], in [5], in test [6], in test [7] and in test [8] was inactive. In [10], the call was inactive.

For `CC(=O)O[C@]1(C(C)=O)CC[C@H]2[C@@H]3C=C(Cl)C4=CC(=O)[C@@H]5C[C@@H]5[C@]4(C)[C@H]3CC[C@@]21C`, the call in test [1], in [2], in [3], in test [4], in [5] and in [6] was inactive. The result in test [7], in test [8], in test [9] and in test [10] was inactive. The concentration at half-maximal activity (AC50) in test [5] is 50.8 µM (active); in test [6], 26.8 µM (active); in test [8], 164 µM (active); in test [10], 48.4 µM (active) [middle of 4 runs].

One may read the AC50 as the concentration giving half of the maximal activity seen.
